Test results taken from PubChem BioAssay AID1347165 (National Center for Advancing Translational Sciences (NCATS), 2019).
In all, about 220,000 compounds went through this assay and about 5,700 (2.6%) were called active. Where a call stands in place of a potency, no number is given. Not shown: some 18% with an inconclusive outcome. The call rests on the fitted dose curve; in most records, active means well fitted inhibition curve with a large enough effect; inconclusive means small, poorly fitted or top-dose-only effect; inactive means no such curve, though single readings can be large or run the other way. The full list was thinned out, with actives kept by preference.

Each molecule was assayed against Lysine-specific demethylase 5B (Homo sapiens) (UniProt Q9UGL1) (assay: Primary screen for KDM5B Histone Demethylases FDH-coupled qHTS). Details: FDH-coupled NADH fluorescence (FDH is formaldehyde dehydrogenase); series mostly up to 57.7 µM.
Chain of Lysine-specific demethylase 5B (Homo sapiens) (Q9UGL1 whole entry, looked up): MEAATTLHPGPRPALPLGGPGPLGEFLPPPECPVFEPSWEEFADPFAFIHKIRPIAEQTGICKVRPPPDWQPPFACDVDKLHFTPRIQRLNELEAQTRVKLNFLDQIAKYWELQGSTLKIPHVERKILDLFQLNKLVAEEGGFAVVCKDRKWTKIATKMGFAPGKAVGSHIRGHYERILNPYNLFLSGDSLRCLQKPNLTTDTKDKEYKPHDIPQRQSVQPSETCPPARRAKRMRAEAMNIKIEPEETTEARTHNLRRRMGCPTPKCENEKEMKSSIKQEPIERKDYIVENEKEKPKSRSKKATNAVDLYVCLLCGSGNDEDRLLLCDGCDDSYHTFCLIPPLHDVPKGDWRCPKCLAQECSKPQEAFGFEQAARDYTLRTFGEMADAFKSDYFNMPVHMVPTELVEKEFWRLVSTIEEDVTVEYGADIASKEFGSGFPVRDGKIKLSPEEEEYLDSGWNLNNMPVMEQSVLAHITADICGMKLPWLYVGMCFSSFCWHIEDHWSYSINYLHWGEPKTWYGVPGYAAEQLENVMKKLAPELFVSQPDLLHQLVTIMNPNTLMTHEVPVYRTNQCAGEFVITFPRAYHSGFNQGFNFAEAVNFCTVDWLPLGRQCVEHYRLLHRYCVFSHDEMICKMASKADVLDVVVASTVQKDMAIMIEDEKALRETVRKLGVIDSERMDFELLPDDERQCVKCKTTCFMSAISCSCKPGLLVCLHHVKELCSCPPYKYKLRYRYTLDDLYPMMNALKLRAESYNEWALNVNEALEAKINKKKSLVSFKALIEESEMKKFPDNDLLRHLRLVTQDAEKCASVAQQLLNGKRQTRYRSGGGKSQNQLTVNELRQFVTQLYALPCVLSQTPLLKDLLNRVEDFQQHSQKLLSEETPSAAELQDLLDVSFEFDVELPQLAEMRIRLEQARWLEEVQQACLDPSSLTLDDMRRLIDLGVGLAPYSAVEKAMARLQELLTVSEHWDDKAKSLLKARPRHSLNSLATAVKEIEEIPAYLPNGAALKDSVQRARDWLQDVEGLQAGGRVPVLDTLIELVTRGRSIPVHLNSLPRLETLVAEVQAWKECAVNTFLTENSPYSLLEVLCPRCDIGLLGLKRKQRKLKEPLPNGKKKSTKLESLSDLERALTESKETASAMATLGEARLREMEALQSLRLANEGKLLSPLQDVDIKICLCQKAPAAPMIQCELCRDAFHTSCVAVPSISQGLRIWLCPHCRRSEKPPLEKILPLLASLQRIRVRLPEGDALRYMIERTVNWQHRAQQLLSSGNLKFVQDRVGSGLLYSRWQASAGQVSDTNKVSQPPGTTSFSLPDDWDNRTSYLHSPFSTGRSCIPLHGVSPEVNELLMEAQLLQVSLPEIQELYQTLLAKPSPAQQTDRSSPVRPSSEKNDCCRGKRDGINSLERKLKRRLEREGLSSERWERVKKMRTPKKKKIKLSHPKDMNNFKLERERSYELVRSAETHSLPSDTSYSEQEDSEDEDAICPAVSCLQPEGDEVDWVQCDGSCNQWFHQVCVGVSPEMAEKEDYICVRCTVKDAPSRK
Procedure, shortened: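 Here, H3K4me3 peptide (12.5 µM in substrate mix) is demethylated by KDM5BΔAP, 200 nM final, after 10 min compound exposure. Formaldehyde product is coupled through FDH (0.25 U/mL in mix) to NADH fluorescence; 30-min ΔRFU feeds dose-response curves.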
Further: nearly all actives have a fitted effect of over 70% in size.
Potency means the concentration at half of the fitted maximal effect.

**Q.** Which Potency does the source give for O=C(NCc1ccccc1)C1CCN(c2nc3ccccc3o2)CC1 here?
**A.** Its Potency is “inactive”.

**Q.** For O=C(CCc1ccccc1)NCCn1cccc1-c1nc(-c2ccc3c(c2)OCO3)no1, which Potency is on record?
**A.** The Potency was 31.6 µM (active).

**Q.** With CN(C)C(=O)c1cccc(NCC(=O)NC(=O)NCc2ccccc2)c1 as the molecule, how does the Potency read?
**A.** The Potency was “inactive”.

**Q.** CC(=O)N1CCN(c2ccc3nnc(-c4ccc(C)cn4)n3n2)CC1 was tested. Which Potency did it give?
**A.** The Potency was “inactive”.

**Q.** How did the Potency turn out when Cn1cc(S(=O)(=O)N2CCC(C(=O)Nc3ccc(OC(F)F)c(Cl)c3)CC2)cc1C(N)=O was run?
**A.** The Potency was “inactive”.

**Q.** With COC(=O)CNC(=O)c1nc(-c2ccc([S+](C)(=O)[O-])cc2)c2ccccn12 as the molecule, how does the Potency read?
**A.** Its Potency is “inactive”.

**Q.** With Cc1noc(C)c1-c1cc(-c2cncnc2)cn2cncc12 as the molecule, how does the Potency read?
**A.** Its Potency is “inactive”.

**Q.** N#CCCNC(=O)CSc1nc(C2CC2)nc2ccccc12 was tested. Which Potency did it give?
**A.** Its Potency is “inactive”.

**Q.** For O=C(CSc1ncccn1)c1ccc(F)cc1, which Potency is on record?
**A.** Its Potency is “inactive”.

**Q.** For O=C(Cn1nc2c(cc1=O)CCCC2)Nc1cc(C(F)(F)F)ccc1Cl, which Potency is on record?
**A.** Its Potency is “inactive”.

**Q.** Which Potency does the source give for O=C(COC(=O)CCc1c[nH]c2ccccc12)NC1CC1 here?
**A.** Its Potency is “inactive”.

**Q.** For O=C(NCCc1ccc(Cl)cc1)c1ccc2nccn2c1, which Potency is on record?
**A.** Its Potency is 112 µM (active).

**Q.** CCN1CCC(N(C(=O)c2cc3ccccc3n2C)C2CC2)CC1 was tested. Which Potency did it give?
**A.** The Potency was “inactive”.

**Q.** How did the Potency turn out when Cc1ccc2c(CN3CCN(CCc4ccccn4)CC3)cc(=O)oc2c1 was run?
**A.** Its Potency is “inactive”.

**Q.** Which Potency does the source give for CC(C)NC(=O)C1CCc2nnc(CNC(=O)c3ccc(Cl)cc3Cl)n21 (stereo not given) here?
**A.** The Potency was “inactive”.

**Q.** With CC1CCN(C(=O)C[C@@H]2c3nc(NC(=O)c4ccnc(Cl)c4)sc3C[C@@H]3[C@](C)(CO)[C@H](O)CC[C@]32C)CC1 as the molecule, how does the Potency read?
**A.** The Potency was “inactive”.

**Q.** Cc1ccccc1NC(=O)Cn1c(=O)n(Cc2ccco2)c(=O)c2ccc(C(=O)NC3CCCC3)cc21 was tested. Which Potency did it give?
**A.** Its Potency is “inactive”.

**Q.** Cc1noc(C)c1COc1ccc(C(=O)NCCOc2ccccc2)cc1 was tested. Which Potency did it give?
**A.** Its Potency is “inactive”.

**Q.** How did the Potency turn out when Brc1ccc(/C=N/N=C/c2ccc(Br)s2)s1 was run?
**A.** Its Potency is “inactive”.

**Q.** For COc1ccc(NC(=O)C2(C)CN(C)Cc3ccc(Nc4cccc(OC)c4)nc32)cc1 (stereo not given), which Potency is on record?
**A.** Its Potency is 14.1 µM (active).

**Q.** O[C@@H]1C[C@@H](c2nc(-c3ccc4c(c3)OCO4)no2)N(Cc2ccc(-c3ccccn3)cc2)C1 was tested. Which Potency did it give?
**A.** The Potency was 25.1 µM (active).

**Q.** How did the Potency turn out when COc1ccc(CC(=O)Nc2ccc(C(=O)NC(C)(C)C)cc2)cc1 was run?
**A.** The Potency was “inactive”.

**Q.** How did the Potency turn out when Cc1csc(SCc2cc(Cl)c3c(c2)OCCO3)n1 was run?
**A.** Its Potency is “inactive”.

**Q.** How did the Potency turn out when CCCS(=O)(=O)N1Cc2c(ncn2Cc2ccc(Cl)cc2)C[C@H]1C(=O)OC was run?
**A.** Its Potency is “inactive”.

**Q.** Which Potency does the source give for CC1CCCCN1CCNC(=O)c1cc2c(s1)-c1ccccc1OC2 (stereo not given) here?
**A.** Its Potency is “inactive”.

**Q.** For CCn1ccc2cc(S(=O)(=O)N3CCC(C(=O)N4CCN(C)CC4)CC3)ccc21, which Potency is on record?
**A.** Its Potency is “inactive”.

**Q.** With CC(C)(C#N)C(=O)NCCc1ccc(OCc2ccccc2)cc1 as the molecule, how does the Potency read?
**A.** Its Potency is “inactive”.

**Q.** O=C(Nc1ccc(CC23CC4CC(CC(C4)C2)C3)cc1)c1ccc(Cl)cc1Cl was tested. Which Potency did it give?
**A.** Its Potency is “inactive”.

**Q.** With Cn1c(=O)[nH]c(=O)c2c1nc(N1CCC(Cc3ccccc3)CC1)n2CCCc1ccccc1 as the molecule, how does the Potency read?
**A.** The Potency was “inactive”.

**Q.** With COc1nccnc1NC1CCN(C(=O)CCc2ccccc2)CC1 as the molecule, how does the Potency read?
**A.** Its Potency is 25.1 µM (active).
